{"source": "paper PMC11995724", "about": "“Antibiotic target discovery by integrated phenotypic and activity-based profiling of electrophilic fragments” (Cell chemical biology, 2025)", "note": "Screen size: about 3,200 compounds; about 75 (2%) showed an effect of 50% or more. Many of the other results were omitted from the sample, so strong results are more common in it than they were."}
{"test_system": "T1, S. aureus MSSA476", "T1 construct": "MSSA476", "parameters": "species or system S. aureus MSSA476 (TSB) or V. cholerae SAD30 (LB); 384-well bacterial growth screen at 25 uM, OD600 relative to DMSO control", "settings": "relative growth, OD600, TSB; 25 µM; inhibitor", "units": {"% of control remaining": "%"}}
{"molecule": "N#Cc1c(NC(=O)CCl)oc(-c2cccs2)c1-c1cccs1", "note": "[6-I09, 2-chloro-N-[3-cyano-4,5-bis(thiophen-2-yl)furan-2-yl]acetamide]", "% of control remaining": 37.9024}
{"molecule": "O=C(CCl)c1ccc2c(c1)-c1ccccc1C2", "note": "[10-H17, 2-chloro-1-(9H-fluoren-3-yl)ethan-1-one]", "% of control remaining": 1.875}
{"molecule": "O=C(CCl)N1CCOc2c1cccc2C(F)(F)F", "note": "[5-G08, 2-chloro-1-[8-(trifluoromethyl)-3,4-dihydro-2H-1,4-benzoxazin-4-yl]ethan-1-one]", "% of control remaining": 0.3643}
{"molecule": "COc1ccc(OC)c(-c2csc(NC(=O)CCl)n2)c1", "note": "[4-H12, 2-chloro-N-[4-(2,5-dimethoxyphenyl)-1,3-thiazol-2-yl]acetamide]", "% of control remaining": 86.8985}
{"molecule": "CC1CSc2ccccc2N(C(=O)CCl)C1", "note": "(centres unmarked) [5-H07, 2-chloro-1-(3-methyl-2,3,4,5-tetrahydro-1,5-benzothiazepin-5-yl)ethan-1-one]", "% of control remaining": 104.554}
{"molecule": "O=C1CCc2cc(C(=O)CCl)ccc2N1", "note": "[10-M03, 6-(2-chloroacetyl)-1,2,3,4-tetrahydroquinolin-2-one]", "% of control remaining": 83.125}
{"molecule": "O=C(CCl)NC1CCS(=O)(=O)c2ccc(F)cc21", "note": "(centres unmarked) [7-H06, 2-chloro-N-(6-fluoro-1,1-dioxo-3,4-dihydro-2H-1lambda6-benzothiopyran-4-yl)acetamide]", "% of control remaining": 94.1915}
{"molecule": "Cc1cc(C(=O)CCl)c(C)n1Cc1ccc(F)cc1", "note": "[10-N17, 2-chloro-1-{1-[(4-fluorophenyl)methyl]-2,5-dimethyl-1H-pyrrol-3-yl}ethan-1-one]", "% of control remaining": 4.6875}
{"molecule": "CC(Cl)C(=O)Nc1sc2c(c1C#N)CCCCC2", "note": "(centres unmarked) [5-B20, 2-chloro-N-{3-cyano-4H,5H,6H,7H,8H-cyclohepta[b]thiophen-2-yl}propanamide]", "% of control remaining": 104.918}
{"molecule": "O=C(CCl)NC(Cc1cccc(O)c1)c1ccccc1", "note": "(stereo not drawn) [7-N20, 2-chloro-N-[2-(3-hydroxyphenyl)-1-phenylethyl]acetamide]", "% of control remaining": 100.157}
{"molecule": "Cc1ccc(C=C(C#N)C(=O)NC2CCCCC2)cc1C", "note": "[8-G10, 2-cyano-N-cyclohexyl-3-(3,4-dimethylphenyl)prop-2-enamide]", "% of control remaining": 108.216}
{"molecule": "CC1CCN(C(=O)CCl)c2cc(Cl)ccc2S1", "note": "(centres unmarked) [4-G16, 2-chloro-1-(7-chloro-2-methyl-2,3,4,5-tetrahydro-1,5-benzothiazepin-5-yl)ethan-1-one]", "% of control remaining": 93.3778}
{"molecule": "Cc1ccc(-n2c(C)cc(C(=O)CCl)c2C)cc1C", "note": "[10-B14, 2-chloro-1-[1-(3,4-dimethylphenyl)-2,5-dimethyl-1H-pyrrol-3-yl]ethan-1-one]", "% of control remaining": 1.25}
{"molecule": "N#CC(=Cc1c(F)cccc1F)C(=O)NCCc1ccccc1", "note": "[8-D18, 2-cyano-3-(2,6-difluorophenyl)-N-(2-phenylethyl)prop-2-enamide]", "% of control remaining": 118.174}
{"molecule": "CC(C)NC(=O)C(C#N)=Cc1cccc(Cl)c1Cl", "note": "[9-C07, 2-cyano-3-(2,3-dichlorophenyl)-N-(propan-2-yl)prop-2-enamide]", "% of control remaining": 109.963}
{"molecule": "CC(Cl)C(=O)N[C@@H]1CCc2c(C#N)cccc21", "note": "(stereo partly drawn) [6-P14, 2-chloro-N-[(1R)-4-cyano-2,3-dihydro-1H-inden-1-yl]propanamide]", "% of control remaining": 122.927}
{"molecule": "O=C(CCl)c1ccccn1", "note": "[10-J03, 2-chloro-1-(pyridin-2-yl)ethan-1-one]", "% of control remaining": 51.875}
{"molecule": "CC(=O)c1ccc(NC(=O)CCl)cc1", "note": "[4-G07, N-(4-acetylphenyl)-2-chloroacetamide]", "% of control remaining": 93.7589}
{"molecule": "O=C(O)c1csc(C(=O)CCl)c1", "note": "[10-E22, 5-(2-chloroacetyl)thiophene-3-carboxylic acid]", "% of control remaining": 88.4375}
{"molecule": "CN(c1ccc(C(=O)CCl)cc1)S(C)(=O)=O", "note": "[10-F19, N-[4-(2-chloroacetyl)phenyl]-N-methylmethanesulfonamide]", "% of control remaining": -0.3125}
{"molecule": "CC(Cl)C(=O)Nc1ccc(S(N)(=O)=O)cc1", "note": "(stereo not drawn) [6-B06, 2-chloro-N-(4-sulfamoylphenyl)propanamide]", "% of control remaining": 82.2927}
{"molecule": "CC(Cl)C(=O)Nc1ccc(Cl)cc1Cl", "note": "(centres unmarked) [4-L17, 2-chloro-N-(2,4-dichlorophenyl)propanamide]", "% of control remaining": 92.9967}
{"molecule": "O=C(CCl)N1N=C(c2cccs2)CC1c1ccccc1O", "note": "(centres unmarked) [4-K20, 2-chloro-1-[5-(2-hydroxyphenyl)-3-(thiophen-2-yl)-4,5-dihydro-1H-pyrazol-1-yl]ethan-1-one]", "% of control remaining": 3.049}
{"molecule": "COCCn1c(C)cc(C(=O)CCl)c1C", "note": "[10-D13, 2-chloro-1-[1-(2-methoxyethyl)-2,5-dimethyl-1H-pyrrol-3-yl]ethan-1-one]", "% of control remaining": 103.125}
{"molecule": "CCOc1ccccc1NC(=O)C(C#N)=Cc1c(F)cccc1F", "note": "[8-G21, 2-cyano-3-(2,6-difluorophenyl)-N-(2-ethoxyphenyl)prop-2-enamide]", "% of control remaining": 69.3776}
{"molecule": "C=CC(=O)NCC1(OC)CCC(C)CC1", "note": "(centres unmarked) [1-P08, N-[(1-methoxy-4-methylcyclohexyl)methyl]prop-2-enamide]", "% of control remaining": 89.3187}
{"molecule": "C=CC(=O)NC(Cn1cncn1)c1ccccc1", "note": "(centres unmarked) [3-F17, N-[1-phenyl-2-(1H-1,2,4-triazol-1-yl)ethyl]prop-2-enamide]", "% of control remaining": 118.415}
{"molecule": "COc1ccc(N2C(=O)C=CC2=O)c(OC)c1", "note": "[10-J15, 1-(2,4-dimethoxyphenyl)-2,5-dihydro-1H-pyrrole-2,5-dione]", "% of control remaining": 121.875}
{"molecule": "CCc1nsc(N2CCN(C(=O)C(C#N)=Cc3ccco3)CC2)n1", "note": "[9-K05, 2-[4-(3-ethyl-1,2,4-thiadiazol-5-yl)piperazine-1-carbonyl]-3-(furan-2-yl)prop-2-enenitrile]", "% of control remaining": 96.779}
{"molecule": "O=C(CCl)Cc1cccc(Cl)c1", "note": "[10-E17, 1-chloro-3-(3-chlorophenyl)propan-2-one]", "% of control remaining": 119.375}
{"molecule": "C=CC(=O)Nc1ccc(C(=O)NC2CCN(S(C)(=O)=O)CC2)cc1", "note": "[2-M21, N-(1-methanesulfonylpiperidin-4-yl)-4-(prop-2-enamido)benzamide]", "% of control remaining": 120.801}
{"molecule": "CCC(NC(=O)CCl)c1c(C)noc1C", "note": "(centres unmarked) [7-D03, 2-chloro-N-[1-(3,5-dimethyl-1,2-oxazol-4-yl)propyl]acetamide]", "% of control remaining": 95.4474}
{"molecule": "CC(O)=C(C#N)C(=O)Nc1ccc(-c2ccccc2Cl)c(Cl)c1", "note": "[9-L22, 2-cyano-N-{2,2'-dichloro-[1,1'-biphenyl]-4-yl}-3-hydroxybut-2-enamide]", "% of control remaining": 33.2584}
{"molecule": "CC(=O)NCCc1ccc(C(=O)CCl)s1", "note": "[10-P03, N-{2-[5-(2-chloroacetyl)thiophen-2-yl]ethyl}acetamide]", "% of control remaining": 143.125}
{"molecule": "Cc1cc(C(=O)CCl)c(C)n1-c1ccc(C(C)(C)C)cc1", "note": "[10-N20, 1-[1-(4-tert-butylphenyl)-2,5-dimethyl-1H-pyrrol-3-yl]-2-chloroethan-1-one]", "% of control remaining": 101.875}
{"molecule": "Cl.O=C(CCl)c1ccncc1", "note": "[10-M09, 2-chloro-1-(pyridin-4-yl)ethan-1-one hydrochloride]", "% of control remaining": 111.875}
{"molecule": "CC(c1ccc(C(F)(F)F)c(Cl)c1)N(C)C(=O)CCl", "note": "(centres unmarked) [7-F14, 2-chloro-N-{1-[3-chloro-4-(trifluoromethyl)phenyl]ethyl}-N-methylacetamide]", "% of control remaining": 6.593}
{"molecule": "C=CC(=O)NCc1nc(C2CC2)cs1", "note": "[2-A19, N-[(4-cyclopropyl-1,3-thiazol-2-yl)methyl]prop-2-enamide]", "% of control remaining": 138.207}
{"molecule": "C=CC(=O)N(CC)CC(=O)N1CCCC1c1cn(C)nc1C", "note": "(stereo not drawn) [2-N12, N-{2-[2-(1,3-dimethyl-1H-pyrazol-4-yl)pyrrolidin-1-yl]-2-oxoethyl}-N-ethylprop-2-enamide]", "% of control remaining": 110.009}
{"molecule": "Cc1ccc(C)c(NC(=O)C(C#N)=Cc2ccc3c(c2)OCCO3)c1", "note": "[8-L11, 2-cyano-3-(2,3-dihydro-1,4-benzodioxin-6-yl)-N-(2,5-dimethylphenyl)prop-2-enamide]", "% of control remaining": 108.216}
{"molecule": "O=C(CCl)c1ccc(NC(=O)c2ccccc2)cc1", "note": "[10-B06, N-[4-(2-chloroacetyl)phenyl]benzamide]", "% of control remaining": 0}
{"molecule": "C=CC(=O)NCc1ccc(C(=O)N2CCCOC(C)(C)C2)cc1", "note": "[3-N06, N-{[4-(2,2-dimethyl-1,4-oxazepane-4-carbonyl)phenyl]methyl}prop-2-enamide]", "% of control remaining": 118.764}
{"molecule": "C=CC(=O)NCCc1nnc(C)s1", "note": "[3-G22, N-[2-(5-methyl-1,3,4-thiadiazol-2-yl)ethyl]prop-2-enamide]", "% of control remaining": 111.45}
{"molecule": "O=C1C=CC(=O)N1c1ccc(OC(F)F)cc1", "note": "[10-P11, 1-[4-(difluoromethoxy)phenyl]-2,5-dihydro-1H-pyrrole-2,5-dione]", "% of control remaining": 110.313}
{"molecule": "C=CC(=O)N1CCCCC1c1noc(C2CC2)n1", "note": "(centres unmarked) [3-K12, 1-[2-(5-cyclopropyl-1,2,4-oxadiazol-3-yl)piperidin-1-yl]prop-2-en-1-one]", "% of control remaining": 93.3391}
{"molecule": "O=C1C=CC(=O)N1c1ccc(OC(F)(F)F)cc1", "note": "[10-J19, 1-[4-(trifluoromethoxy)phenyl]-2,5-dihydro-1H-pyrrole-2,5-dione]", "% of control remaining": 5.9375}
{"molecule": "O=C(CCl)c1sccc1Cl", "note": "[10-K11, 2-chloro-1-(3-chlorothiophen-2-yl)ethan-1-one]", "% of control remaining": 10.3125}
{"molecule": "N#CCCSc1ccccc1NC(=O)CCl", "note": "[6-N12, 2-chloro-N-{2-[(2-cyanoethyl)sulfanyl]phenyl}acetamide]", "% of control remaining": 88.439}
{"molecule": "C=CC(=O)NCc1nc2c(s1)CCCC2", "note": "[1-G18, N-[(4,5,6,7-tetrahydro-1,3-benzothiazol-2-yl)methyl]prop-2-enamide]", "% of control remaining": 119.56}
{"molecule": "O=C(CCl)Nc1cccc(Oc2ccccc2)c1", "note": "[4-P19, 2-chloro-N-(3-phenoxyphenyl)acetamide]", "% of control remaining": 90.7099}
{"molecule": "Cc1cc(C(=O)CCl)c(C)n1CCc1ccccc1", "note": "[10-B18, 2-chloro-1-[2,5-dimethyl-1-(2-phenylethyl)-1H-pyrrol-3-yl]ethan-1-one]", "% of control remaining": 102.188}
{"molecule": "CN(C)S(=O)(=O)c1ccc(Cl)c(NC(=O)CCl)c1", "note": "[6-H12, 2-chloro-N-[2-chloro-5-(dimethylsulfamoyl)phenyl]acetamide]", "% of control remaining": 88.439}
{"molecule": "O=C1CCc2cc(C(=O)CCl)c(F)cc2N1", "note": "[10-O20, 6-(2-chloroacetyl)-7-fluoro-1,2,3,4-tetrahydroquinolin-2-one]", "% of control remaining": 3.75}
